According to PubChem BioAssay (NCATS):
Records with an inconclusive call do not appear. Calls of active or inactive are those of the source. Calls follow the shape of the dose curve; as a rule, active = well fitted curve in the direction sought with a large enough effect; inconclusive = small, poorly fitted or top-dose-only effect, or another doubt; inactive = no such curve, though single readings can be large; an effect the other way counts as inactive or inconclusive.

Tests used:
[1] = molecular target: Luciferin 4-monooxygenase (Photinus pyralis) (UniProt P08659); assay: Biochemical firefly luciferase enzyme assay for NPC (AID 624030); also: nearly all actives have a fitted effect of over 70% in size; also: potency is read from the fitted curve at half-maximal effect
Luciferin 4-monooxygenase (Photinus pyralis), sequence (P08659 whole entry, looked up): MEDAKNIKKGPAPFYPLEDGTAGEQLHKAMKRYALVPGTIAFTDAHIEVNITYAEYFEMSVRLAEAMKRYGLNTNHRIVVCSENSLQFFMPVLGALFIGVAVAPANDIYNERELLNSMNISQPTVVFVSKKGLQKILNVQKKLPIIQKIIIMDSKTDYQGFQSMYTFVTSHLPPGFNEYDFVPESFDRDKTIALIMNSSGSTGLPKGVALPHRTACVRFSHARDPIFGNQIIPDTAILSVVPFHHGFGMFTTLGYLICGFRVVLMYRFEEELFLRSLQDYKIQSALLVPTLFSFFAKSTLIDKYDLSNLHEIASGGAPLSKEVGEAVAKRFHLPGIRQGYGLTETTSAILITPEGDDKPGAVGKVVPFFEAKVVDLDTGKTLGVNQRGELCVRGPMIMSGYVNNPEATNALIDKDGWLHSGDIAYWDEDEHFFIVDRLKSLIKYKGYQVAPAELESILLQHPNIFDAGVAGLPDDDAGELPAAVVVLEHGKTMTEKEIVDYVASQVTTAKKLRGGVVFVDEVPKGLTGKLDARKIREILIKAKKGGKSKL
Procedure, shortened: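 Purified P. pyralis luciferase at 10 nM in 50 mM Tris Acetate (final), luminescence read within 5 minutes of enzyme addition to compounds. Activity normalised to PTC124 versus DMSO; concentration-response curves classed by r2, magnitude and activity.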

[2] = S16 Schwann cell PMP22 intronic element firefly luciferase assay (AID 624032); also: nearly all actives have a fitted effect of over 30% in size
Procedure, shortened: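 Rat S16 Schwann cells stably carrying firefly luciferase driven by a PMP22 intronic element, in 10% FBS, treated 24 h at 37 C. ONE-Glo luminescence normalized to PTC124 control and DMSO (0%); curves classed by r2, magnitude and activity.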

[3] = tested on: AS120; assay: qHTS profiling for inhibitors of Plasmodium falciparum proliferation (AID 504749); also: nearly all actives have a fitted effect of over 60% in size; also: potency is read from the fitted curve at half-maximal effect; conditions: P. falciparum in erythrocytes, SYBR Green DNA, 72 h; series mostly up to 12.8 µM
Procedure, shortened: (§1)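 Each compound contacts P. falciparum-infected red blood cells for 72 h at 37 C; lysis buffer (Tris, EDTA, saponin, Triton X, SYBR Green I) is added and fluorescence measured next morning; values normalized to controls.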

[4] = tested on: C2A; assay: as above; conditions: P. falciparum in erythrocytes, SYBR Green DNA, 72 h; series mostly up to 12.8 µM
Procedure, shortened: as §1

[5] = tested on: CP185; assay: as above; conditions: P. falciparum in erythrocytes, SYBR Green DNA, 72 h; series mostly up to 12.8 µM
Procedure, shortened: as §1

[6] = tested on: CP191; assay: as above; conditions: P. falciparum in erythrocytes, SYBR Green DNA, 72 h; series mostly up to 12.8 µM
Procedure, shortened: as §1

[7] = tested on: CP192; assay: as above; conditions: P. falciparum in erythrocytes, SYBR Green DNA, 72 h; series mostly up to 12.8 µM
Procedure, shortened: as §1

[8] = tested on: CP194; assay: as above; conditions: P. falciparum in erythrocytes, SYBR Green DNA, 72 h; series mostly up to 12.8 µM
Procedure, shortened: as §1

[9] = tested on: CP203; assay: as above; conditions: P. falciparum in erythrocytes, SYBR Green DNA, 72 h; series mostly up to 12.8 µM
Procedure, shortened: as §1

[10] = tested on: CP237; assay: as above; conditions: P. falciparum in erythrocytes, SYBR Green DNA, 72 h; series mostly up to 12.8 µM
Procedure, shortened: as §1

[11] = tested on: CP238; assay: as above; conditions: P. falciparum in erythrocytes, SYBR Green DNA, 72 h; series mostly up to 12.8 µM
Procedure, shortened: as §1

[12] = tested on: CP256; assay: as above; conditions: P. falciparum in erythrocytes, SYBR Green DNA, 72 h; series mostly up to 12.8 µM
Procedure, shortened: as §1

[13] = tested on: CP269; assay: as above; conditions: P. falciparum in erythrocytes, SYBR Green DNA, 72 h; series mostly up to 12.8 µM
Procedure, shortened: as §1

[14] = tested on: CP286; assay: as above; conditions: P. falciparum in erythrocytes, SYBR Green DNA, 72 h; series mostly up to 12.8 µM
Procedure, shortened: as §1

[15] = tested on: CP291; assay: as above; conditions: P. falciparum in erythrocytes, SYBR Green DNA, 72 h; series mostly up to 12.8 µM
Procedure, shortened: as §1

[16] = tested on: CP315; assay: as above; conditions: P. falciparum in erythrocytes, SYBR Green DNA, 72 h; series mostly up to 12.8 µM
Procedure, shortened: as §1

[17] = tested on: DIV30; assay: as above; conditions: P. falciparum in erythrocytes, SYBR Green DNA, 72 h; series mostly up to 12.8 µM
Procedure, shortened: as §1

[18] = tested on: P94_40; assay: as above; conditions: P. falciparum in erythrocytes, SYBR Green DNA, 72 h; series mostly up to 12.8 µM
Procedure, shortened: as §1

[19] = tested on: TAB113; assay: as above; conditions: P. falciparum in erythrocytes, SYBR Green DNA, 72 h; series mostly up to 12.8 µM
Procedure, shortened: as §1

[20] = tested on: W2; assay: as above; conditions: P. falciparum in erythrocytes, SYBR Green DNA, 72 h; series mostly up to 12.8 µM
Procedure, shortened: as §1

Measured: Potency

CC(C)Oc1ccc2c(=O)cc(-c3ccccc3)oc2c1
active: [1] 0.809 µM | [20] 0.0478 µM
inactive: [2] | [3] | [4] | [5] | [6] | [7] | [8] | [9] | [10] | [11] | [12] | [13] | [14] | [15] | [16] | [17] | [18] | [19]

N[C@@H]1C(O)OC(CO)C(O)C1O (some centres undefined)
inactive: [1] | [2] | [3] | [4] | [5] | [6] | [8] | [10] | [11] | [12] | [14] | [15] | [16] | [17] | [19] | [20]

CCC1OC(=O)CC(O)C(C)[C@@H](O[C@@H]2OC(C)[C@H](O[C@@H]3C[C@@](C)(O)C(O)C(C)O3)C(N(C)C)C2O)[C@H](CC=O)CC(C)C(=O)/C=C/C(C)=C/[C@@H]1COC1OC(C)C(O)C(OC)[C@@H]1OC (some centres undefined)
inactive: [1] | [2]
active: [12] 1.41 µM | [14] 1 µM | [20] 0.849 µM

CCC(C)C(=O)OC1CC(O)C=C2C=CC(C)C(CCC(O)CC(O)CC(=O)O)C21 (centres undefined)
inactive: [2] | [3] | [4] | [5] | [6] | [7] | [8] | [9] | [10] | [11] | [12] | [13] | [14] | [15] | [16] | [17] | [18] | [19] | [20]

CC[C@@]12CCCN3CCc4c(n(c5ccccc45)[C@](O)(C(=O)OC)C1)C32 (some centres undefined)
inactive: [1] | [2] | [3] | [4] | [5] | [6] | [7] | [8] | [9] | [10] | [11] | [12] | [13] | [14] | [15] | [16] | [17] | [18] | [19]

COC1CC(O[C@H]2/C(C)=C/CC3CC(C[C@]4(CCC(C)C(C5CCCCC5)O4)O3)OC(=O)[C@H]3C=C(C)/C(=N/O)C4OC/C(=C\C=C\[C@@H]2C)[C@@]43O)OC(C)C1O (some centres undefined)
active: [6] 10 µM | [20] 13.5 µM
inactive: [1] | [2] | [7] | [8] | [9] | [13] | [15] | [16]

CC(=O)[C@]1(O)CCC2C3C=C(Cl)C4=CC(=O)C5CC5[C@@]4(C)C3CC[C@]21C (some centres undefined)
inactive: [2] | [3] | [4] | [5] | [6] | [7] | [8] | [9] | [10] | [11] | [12] | [13] | [14] | [15] | [16] | [17] | [18] | [19] | [20]

COc1ccc(-c2cc(=O)c3c(O)cc(O[C@H]4OC(COC5OC(C)C(O)C(O)[C@H]5O)C(O)C(O)C4O)cc3o2)cc1O (some centres undefined)
inactive: [1] | [2] | [3] | [4] | [5] | [6] | [7] | [8] | [9] | [10] | [11] | [12] | [13] | [14] | [16] | [17] | [18] | [19]

CC(=O)O[C@@]1(C(C)=O)CCC2C3CC(C)C4=CC(=O)CC[C@@]4(C)C3CC[C@]21C (some centres undefined)
active: [18] 12.6 µM
inactive: [1] | [7] | [8] | [9] | [10] | [11] | [13] | [14] | [15] | [16] | [17] | [20]

CC1(C)OC2CO[C@]3(COS(N)(=O)=O)OC(C)(C)OC3C2O1 (some centres undefined)
inactive: [2] | [3] | [4] | [5] | [6] | [7] | [8] | [9] | [10] | [11] | [12] | [13] | [14] | [15] | [16] | [17] | [18] | [19] | [20]

C=Cc1c(C)/c2[n-]/c1=C\c1[n-]c(c(CC)c1C)/C=c1\[n-]c3c(c1C)C(=O)C(C(=O)[O-])C=3c1[n-]c(c(C)c1CCC(=O)[O-])\C=2.[Cu].[Na+].[Na+] (centres undefined)
inactive: [2] | [4] | [5] | [12] | [13] | [14] | [15] | [17]
active: [1] 32.2 µM | [20] 12 µM

CCCCCCCCCc1ccc(OCCOCCOCCOCCOCCOCCOCCOCCOCCO)cc1
active: [20] 15.1 µM
inactive: [1] | [4] | [5] | [7] | [11] | [14] | [15] | [16] | [17] | [18] | [19]

CCC1OC(=O)C(C)[C@@H](O[C@H]2C[C@@](C)(OC)C(O)C(C)O2)C(C)[C@@H](O[C@@H]2OC(C)CC(N(C)C)C2O)[C@@](C)(O)CC(C)C(=O)[C@@H](C)C(O)[C@]1(C)O (some centres undefined)
inactive: [1] | [2] | [3] | [4] | [5] | [6] | [7] | [8] | [9] | [10] | [11] | [12] | [13] | [14] | [15] | [16] | [17] | [18] | [19]
